From PubChem BioAssay (NCI)
About 83,000 compounds went through this panel and 20% of them were active in at least one assay; those are over-represented in the sample as a whole.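 In brief: 96-well plates, 48 h treatment, single concentration, percent growth endpoint.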 Unmarked numbers belong to inactive results. Activity calls are given as the source filed them. The calls were made as follows: active = growth percent below 10; inactive = the rest.

system: KM12 colon; experiment: NCI-60 one-dose screen, 48 h (100 = growth as untreated, 0 = no growth, -100 = all killed); conditions: 10 µM unless noted

Structure (SMILES)	growth
O=CC1(C2(C=O)c3ccccc3-c3ccccc32)c2ccccc2-c2ccccc21	-44.5% (active)
N#Cc1c(-c2cccs2)cc(-c2cccnc2)[nH]c1=O	106%
CCOC(=O)c1cnc2ccccc2c1Cl	101%
Cn1cccc1C(=O)C1C(c2cccc([N+](=O)[O-])c2)C2C3CCCCC3CN2C12C(=O)Nc1ccc(Cl)cc12 (stereo not given)	42.3%
Cc1ccccc1/C=C1\CN(C(=O)OC(C)(C)C)C/C(=C\c2ccccc2C)C1=O	-32.8% (active)
Cc1ccc(-c2cc(-c3ccc(Cl)cc3)nc(NC(=O)c3cccnc3)n2)cc1	99.8%
O=c1c2cc(-c3ccccc3)sc2nc2sc(-c3ccccc3)nn12	101%
COc1ccc2nc(NC(=O)CSc3nnc4n3S(=O)(=O)c3ccccc3N4C)sc2c1	111%
Cc1ccc(/C=C2\CN(C(=O)OC(C)(C)C)C/C(=C\c3ccc(C)cc3)C2=O)cc1	-16% (active)
O=C(Nn1c2c(sc1=Nc1ccccc1)C(=O)c1ccccc1C2=O)c1cc2ccc1CCc1ccc(cc1)CC2	78.8%
O=C1Nc2ccc(I)cc2C1=O	82.8%
Fc1ccc2[nH]cc(-c3nonc3-c3c[nH]c4ccc(Br)cc34)c2c1	7.15% (active)
O=C(/C=C/c1ccc(Cl)cc1)c1cccc(Nc2nc(Nc3ccccc3)nc(Nc3ccccc3)n2)c1	86%
O=[N+]([O-])c1ccc(S(=O)(=O)N2CCN(C3=NS(=O)(=O)c4ccccc4N3c3ccccc3)CC2)cc1	110%
Oc1ccc(CCn2c(O)c(/C=C3\CN=c4ccccc4=N3)sc2=S)cc1	5.46% (active)
CCOC(=O)/C=C1\S/C(=N\Nc2cc(=O)[nH]c3ccc(Cl)cc23)N(c2ccccc2)C1=O	98.5%
CCOC(=O)c1cn2ncnc(Oc3ccc(NC(=O)NC4CCCCC4)c(Cl)c3)c2c1C	96.9%
Fc1cc2c(cc1Cl)N(c1ncnc3ccc(-c4cnc5[nH]ncc5c4)cc13)CC2	77.8%
CC1=C(Nc2ccc(N3CCN(C)CC3)cc2)C(=O)c2cncnc2C1=O	91.2%
COc1ccc(C(=O)Nc2ncc(Cc3ccc(F)cc3)s2)cc1	3.05% (active)

Structure (SMILES)	growth
Cc1ccc(CNc2ccc(Cl)cc2NCc2ccc(C)c(O)c2)cc1O	-1.46% (active)
COc1cc(NC(C)CCCNC(C)C)c2ncccc2c1OC (stereo not given)	106%
Cc1ccc(NC(=S)NNC(=S)NNc2ccccc2)cc1C	90.8%
COc1ccc(/C=N/C2=C(C#N)C(c3cccc(Cl)c3)c3c(ccc4ccccc34)O2)cc1 (stereo not given)	24.9%
C#CCOc1ccc2ncnc(Nc3cccc(NC(=O)C=C)c3)c2c1	83.5%
Cc1nc2c(=O)[nH]c(SCC(=O)Nc3cccc(F)c3)nc2[nH]c1=O	105%
CC1(C)c2[nH]c3ccccc3c2C[C@]2(C)[C@H]3CC=C4[C@@H]5C[C@@](C)(C(N)=O)CC[C@]5(C)CC[C@@]4(C)[C@]3(C)CC[C@@H]12	58.2%
CCOC(=O)c1cc(-c2ccc([N+](=O)[O-])cc2)n(-c2ccc(C(=O)O)c(O)c2)c1C	86.8%
Nc1c(C(=O)Nc2ccncc2)sc2nc3c(cc12)CCCCCC3	80.7%
COc1cccc(NC(=O)Cn2cc(CN3CCN(c4ccnc5cc(Cl)ccc45)CC3)nn2)c1	78.4%
COC(=O)c1cc(-c2ccc(OC)cc2)[nH]c1N/N=C/c1c(Cl)cccc1Cl	2.76% (active)
O=C1CC(N2C(=O)/C(=C/C(Cl)=C\c3ccc([N+](=O)[O-])cc3)SC2=S)C(=O)N1c1ccc(Cl)cc1 (stereo not given)	12.4%
Clc1ccc2c(c1)N(c1ncnc3ccc(-c4cnc5[nH]ncc5c4)cc13)CC2	36.4%
O=C1Nc2ccc(Br)cc2/C1=N/c1n[nH]c(=S)s1	95.5%
O=C1C(Cl)=C(Oc2ccccc2)C(=O)c2ccccc21	27.1%
Cn1cc(-c2csc(-c3ccc(Cl)cc3)n2)c2cccnc21	-82.4% [100 µM] (active)
Brc1ccc2[nH]cc(-c3nonc3-c3c[nH]c4ccccc34)c2c1	16%
COc1ccc(C2=Nc3c/c(=C\c4c(O)[nH]c5ccc(Cl)cc45)ccc3=N2)cc1	17.1%
CC(C)NC1CCC(Nc2ccnc3cc(Cl)ccc23)CC1 (stereo not given)	110%
Cc1cc(=O)[nH]c2c(C#N)cnn12	107%
